Compound activity (PubChem)
Shown are actives, neighbours in structure and some others; about 2.3% of the full set was active somewhere.
Mcl-1 Bim block = human Bim-Mcl-1 interaction inhibition; Q07820; inhibition, % at 10 µM; AID 1009; 0.1% of 190,000 active; Bead-based flow cytometry, Bim peptide-Mcl-1 binding; in the data active = inhibition above about 40%
GLD-1 RNA inh = GLD-1-TGE RNA interaction inhibition (C. elegans); inhibition, % at 5.96 µM; purified GLD-1 + fluorescein TGE RNA, fluorescence polarization; AID 2280; Q17339; 0.44% of 320,000 active;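 active = percent inhibition above a per-plate cutoff, the plate mean of test compounds plus 3 SD, cut at about 30% in these data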
Target sequence (Q17339 whole entry, looked up): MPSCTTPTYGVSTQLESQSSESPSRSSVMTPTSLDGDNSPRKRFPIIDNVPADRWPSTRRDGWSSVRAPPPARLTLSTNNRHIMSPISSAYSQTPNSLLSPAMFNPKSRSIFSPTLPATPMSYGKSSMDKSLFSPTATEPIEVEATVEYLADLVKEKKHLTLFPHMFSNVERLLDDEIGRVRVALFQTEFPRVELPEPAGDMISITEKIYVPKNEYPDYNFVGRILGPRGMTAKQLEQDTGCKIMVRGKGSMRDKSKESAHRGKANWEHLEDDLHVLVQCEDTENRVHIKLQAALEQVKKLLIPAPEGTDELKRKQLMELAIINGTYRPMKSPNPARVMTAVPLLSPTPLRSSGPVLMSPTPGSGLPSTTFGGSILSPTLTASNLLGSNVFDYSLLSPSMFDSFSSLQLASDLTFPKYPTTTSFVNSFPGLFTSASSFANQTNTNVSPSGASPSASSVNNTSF
Mcl1-Bid inh = Mcl-1/Bid interaction inhibition; Q07820; TR-FRET Mcl-1/Bid-Dy647 peptide binding, 1536-well; inhibition, % at 21.7 µM; 0.97% of 220,000 active;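 active = compounds that cut the binding signal by more than half at the single screening dose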;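 also: His-tagged Mcl-1 with europium anti-His antibody binding Bid BH3 peptide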
MCL1-BIM inh = MCL1-BIM-BH3 interaction inhibition (human). Q07820. GST-MCL1 / FITC-Bim-BH3 fluorescence polarization. inhibition, % at 10.9 µM. 0.68% of 320,000 active;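 active = inhibition above the mean inhibition of all tested compounds plus 3 SD, set per campaign, cut at about 40% in these data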;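 also: higher means more loss of mP so more displacement of Bim peptide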
BCLXL inh = Bcl-xL (human) inhibition; GST-Bcl-xL / FITC-Bim BH3 peptide fluorescence polarization; inhibition, % at 10.9 µM; 0.7% of 320,000 active; AID 2129;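 active = inhibition above the mean of all tested compounds plus 3 SD, cutoff set per campaign, cut at about 30% in these data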;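 also: inhibitors lower millipolarization by displacing the labeled peptide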
Mcl1 Noxa PPI = Mcl-1/Noxa interaction inhibition | Q07820 | TR-FRET Mcl-1/Noxa peptide binding, 2 h | inhibition, % at 21.7 µM | 1.5% of 220,000 active | AID 1022;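 active = compounds that cut the protein-peptide binding signal by more than 50% relative to plate controls in a single-dose test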;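 also: His-tagged Mcl-1 with rhodamine Noxa BH3 peptide and terbium anti-His antibody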
Of the large screens only hits and unclear results are named; the others gave an inactive call.

Cc1ccc(-c2cc(C(=O)OCC(=O)N(C)C3CCS(=O)(=O)C3)c3ccccc3n2)c(C)c1 (stereo not drawn)	none
C=CCOc1ccc(Br)cc1/C=C1/SC(=Nc2ccc(C(=O)O)cc2)NC1=O	Mcl1 Noxa PPI 55 (no result: GLD-1 RNA inh, MCL1-BIM inh, BCLXL inh)
Cc1ccccc1OCCC(=O)OCC(=O)Nc1ccc2[nH]c(=O)[nH]c2c1	none (no result: Mcl-1 Bim block, Mcl1-Bid inh, Mcl1 Noxa PPI)
N=c1c(C(=O)NCc2ccccc2)cc2c(=O)n3ccccc3nc2n1Cc1ccco1	Mcl1 Noxa PPI 57.5
O=C1ON=C(c2ccccc2)/C1=C/c1ccc(-c2ccccc2[N+](=O)[O-])o1	Mcl1 Noxa PPI 67
CN1c2ccccc2C(C)(C)C12C=Nc1c(ccc3ccccc13)O2 (stereo not drawn)	MCL1-BIM inh 43, BCLXL inh 34
COC(=O)c1ccc(NC(=O)N(c2ccccc2)c2ccccc2)cc1	none (no result: Mcl-1 Bim block, Mcl1-Bid inh, Mcl1 Noxa PPI)
CCn1cc(C(C)NC(=O)Nc2ccc3c(c2)OCO3)c(C)n1 (stereo not drawn)	none
Fc1ccc(F)c(C2=NNC(=NCC3CCCO3)SC2)c1 (stereo not drawn)	none
CC(C)(C)C(=O)Nc1cccc(-c2cc(-c3c(Cl)cccc3Cl)no2)c1	none (no result: Mcl-1 Bim block)
Cc1ccc(NC(=O)CSc2nc3ccccc3c(=O)n2CCCN2CCCCC2)cc1Cl	Mcl-1 Bim block 41
Oc1ccc(Nc2ccnc3cc(Cl)ccc23)cc1	none (no result: Mcl-1 Bim block)
Cc1cc(-c2nnc(SCC(=O)Nc3nccs3)o2)no1	none (no result: Mcl-1 Bim block)
CN1CCc2nc(SCC(=O)Nc3cccc(F)c3)c(C#N)c(-c3cccs3)c2C1	BCLXL inh 39
COC(=O)C1=C(C(=O)OC)[C@@H]2Nc3ccccc3[C@@]23C[C@@H](C(=O)OC)N(C(=O)CC(C)C)C3=N1	none (no result: Mcl-1 Bim block, Mcl1-Bid inh, Mcl1 Noxa PPI)
O=C(N/N=C/C=C/c1ccc([N+](=O)[O-])cc1)c1cccs1	Mcl1-Bid inh 76, Mcl1 Noxa PPI 62
O=C(N/N=C/C=C\c1ccccc1[N+](=O)[O-])c1cccs1	none
CCOC(=O)c1ccccc1NC(=O)c1nc2nccc(C)n2n1	Mcl1-Bid inh 79
N=c1c(C(=O)NCc2ccco2)cc2c(=O)n3ccccc3nc2n1Cc1ccccc1	MCL1-BIM inh 48.2, BCLXL inh 37.6
O=C(/C=C/C=C/c1ccccc1)c1ccco1	none (no result: Mcl-1 Bim block)
CCC(=O)Oc1ccc2c(=O)c(-c3ccc4ccccc4n3)c(CC)oc2c1C	Mcl1 Noxa PPI 82
CC(=O)c1cccc(Nc2ncnc3ccc(Br)cc23)c1	none (no result: Mcl-1 Bim block, Mcl1-Bid inh, Mcl1 Noxa PPI)
CC(C)(O)C1Cc2cc(/C=C/C(=O)O)c(O)cc2O1 (stereo not drawn)	Mcl1 Noxa PPI 61 (no result: GLD-1 RNA inh, MCL1-BIM inh, BCLXL inh)
CC(C)C(=O)c1cn(CC(=O)NCC2CCCO2)c2ccccc12 (stereo not drawn)	none
COc1ccc(NC(C)=O)cc1S(=O)(=O)N1CCn2cccc2C1C (stereo not drawn)	none (no result: Mcl-1 Bim block, Mcl1-Bid inh, Mcl1 Noxa PPI)
C=C(C)C(=O)Nc1ccc2c(c1)OCCOCCOCCO2	Mcl1 Noxa PPI 52 (no result: Mcl-1 Bim block)
COc1ccc(N2CC(C(=O)N3CCc4ccccc43)CC2=O)cc1 (stereo not drawn)	none (no result: Mcl-1 Bim block, Mcl1-Bid inh, Mcl1 Noxa PPI)
COc1ccc(/C=C2\C(=O)NC(=S)N2C(=O)c2ccc(F)cc2)cc1	Mcl1-Bid inh 81, Mcl1 Noxa PPI 64
O=c1c(-c2cnn(-c3ccccc3)c2)coc2cc(O)ccc12	Mcl1 Noxa PPI 57
CCCNC(=O)CCCCn1c(=S)[nH]c2c([nH]c3ccc(OC)cc32)c1=O	none
CC(=O)c1sc(N/N=C\c2cccc(Br)c2)nc1C	Mcl1 Noxa PPI 51
COc1ccccc1N1N=C(c2ccc([N+](=O)[O-])cc2)CC1c1ccccc1 (stereo not drawn)	BCLXL inh 56 (no result: Mcl-1 Bim block, Mcl1-Bid inh, Mcl1 Noxa PPI)
CC1CN(C(=O)CCC(=O)N2CCCCC2)c2ccccc2O1 (stereo not drawn)	none (no result: Mcl-1 Bim block, Mcl1-Bid inh, Mcl1 Noxa PPI)
O=C(CCN1CCCCC1c1cccnc1)NCc1ccccc1 (stereo not drawn)	none
COc1ccc(NC(=O)c2c(F)cccc2F)cc1S(=O)(=O)Nc1ccc(Br)cc1	Mcl-1 Bim block 42
Cc1cccc[n+]1C1C(c2ccccc2)C(C#N)=C(C(=C=[N-])C#N)NC1(O)C1CC1 (stereo not drawn)	BCLXL inh 44
C=CCS(=O)(=O)N1CCCC(Cc2ccccc2C)(C(=O)OCC)C1 (stereo not drawn)	none (no result: Mcl-1 Bim block, Mcl1-Bid inh, Mcl1 Noxa PPI)
O=C(NCc1ccco1)c1ccc2c(=O)n(Cc3ccco3)c(SCC(=O)N3CCCC3)nc2c1	Mcl1 Noxa PPI 54
